Pol eta inh: qHTS for Inhibitors of Polymerase Eta | DNA polymerase eta (Homo sapiens), Q9Y253 | recombinant Pol eta, fluorescent DNA replication assay | Potency, µM (series often up to 114 µM), for the others: top-dose activity change, negative = inhibition, most hits filed as inhibitors | actives 1.2% (n = 390,000); further: on the % scale 0 is the no-effect control and ±100 the full control effect
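Pol eta (10 nM) was preincubated with compounds for 15 min at room temperature, after which fluorescent replication substrate (50 nM final) was added to start the reaction. Fluorescence was read kinetically at 0 and 10 min.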
Pol iota inh: qHTS for Inhibitors of Polymerase Iota; DNA polymerase iota (Homo sapiens), Q9UNA4; Pol iota fluorescent replication assay, 10 min; Potency, µM (top dose mostly 115 µM), for the others: at the top dose activity, negative = inhibition, usual class: inhibitors; actives 1% (n = 390,000)
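Pol iota at 10 nM preincubated 15 min with compounds at room temperature; reaction started with fluorescent substrate, 50 nM final. Fluorescence read kinetically at 0 and 10 min; buffer-only wells as negative control.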
FEN1 inh: qHTS Assay for the Inhibitors of Human Flap endonuclease 1 (FEN1). P39748. Recombinant FEN1 flap cleavage, fluorescence, 15 min. Potency, µM (titrated, usually from 114 µM), for inactives: top-dose activity change, negative = inhibition, most hits filed as inhibitors. actives 0.35% (n = 390,000). AID 588795, 2011; further: on the % scale 0 is the no-effect control and ±100 the full control effect; nearly all actives have a fitted effect of over 65% in size
Target sequence (P39748 whole entry, looked up): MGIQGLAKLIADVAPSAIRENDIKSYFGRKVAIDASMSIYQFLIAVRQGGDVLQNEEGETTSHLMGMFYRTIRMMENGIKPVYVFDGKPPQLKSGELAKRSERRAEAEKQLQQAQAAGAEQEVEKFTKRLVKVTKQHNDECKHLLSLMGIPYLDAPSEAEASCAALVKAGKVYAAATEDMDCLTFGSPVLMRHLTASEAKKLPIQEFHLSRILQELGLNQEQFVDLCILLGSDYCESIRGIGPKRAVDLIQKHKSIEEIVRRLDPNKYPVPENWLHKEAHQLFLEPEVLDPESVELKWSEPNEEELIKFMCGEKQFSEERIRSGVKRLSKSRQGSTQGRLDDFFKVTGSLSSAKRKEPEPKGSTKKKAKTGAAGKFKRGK
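Concentration–response screening of FEN1 (10 nM): 15 min compound preincubation at room temperature, reaction started with 50 nM substrate and read at 0 and 15 min. Corrected, normalized data were fitted by a four-parameter Hill equation.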
WRN helicase inh: qHTS for Inhibitors of WRN Helicase | actives 0.46% (n = 360,000) | WRN helicase unwinding, fluorescent forked duplex, kinetic | Bifunctional 3'-5' exonuclease/ATP-dependent helicase WRN (Homo sapiens), Q14191 | Potency, µM (top dose mostly 114 µM), without a hit: at the top dose activity change, negative = inhibition, usual class: inhibitors; further: on the % scale 0 is the no-effect control and ±100 the full control effect; nearly all actives have a fitted effect of over 55% in size
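Kinetic fluorescence helicase assay: unwinding of a quenched forked DNA duplex (100 nM final) with 2 mM ATP final raises red fluorescence (525/598 nm). Compounds sat 15 min at room temperature with 20 nM WRN beforehand.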
Pol kappa inh: qHTS for Inhibitors of Polymerase Kappa; DNA polymerase kappa (Homo sapiens), Q9UBT6; purified Pol kappa, fluorescent DNA synthesis assay, 10 min; Potency, µM (top dose mostly 107 µM), without a hit: at the top dose activity, negative = inhibition, hits mostly inhibitors; actives 0.53% (n = 400,000); AID 588579, 2011; further: on the % scale 0 is the no-effect control and ±100 the full control effect
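10 nM Pol kappa preincubated 15 min at room temperature with compounds, then reaction started with substrate at 50 nM final. Fluorescence read kinetically at 0 and 10 min; buffer-only wells served as negative control.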
POLB inh: qHTS Assay for Inhibitors of DNA Polymerase Beta; actives 1.3% (n = 340,000); Potency, µM (top dose mostly 114 µM), inactives show at the highest dose activity change, negative = inhibition, hits mostly inhibitors; Pol beta primer extension/strand displacement, fluorescence kinetic; P06746; further: on the % scale 0 is the no-effect control and ±100 the full control effect
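Values derive from four-parameter Hill fits of normalized kinetic data: reads at 0 and 10 min following addition of 50 nM substrate to 10 nM Pol beta preincubated 15 min with compound.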
* marks the source's active call; other numbers are inactive results; ? = inconclusive; · = no result given; [ ] = another dose, or the depositor's remark. An excerpt weighted towards active compounds, which were near 2.4% of everything screened. The call rests on the fitted dose curve; in most records, active means well fitted curve in the direction sought with a large enough effect; inconclusive means small, poorly fitted or top-dose-only effect, or another doubt; inactive means no such curve, though single readings can be large; an effect the other way counts as inactive or inconclusive. Potency means the concentration at half of the fitted maximal effect.

SMILES	Pol eta inh	Pol iota inh	FEN1 inh	WRN helicase inh	Pol kappa inh	POLB inh
Cc1nn(C)c(C)c1-c1cccc2c1CCC(N(C)C)C2 (centres undefined)	·	·	·	·	-10%[60.1 µM]	·
O=C(O)CSCC(=O)N(Cc1ccccc1)c1nc(-c2ccccc2)c(-c2ccccc2)s1	?	50µM*	?	-30%	?	50µM*
CCOc1ccc(NC(=S)N2CCC(NC(=O)c3ccccc3C)CC2)cc1	-9%	31%	3%	8%	3%	2%
COc1cc(/C=C2\C(=O)NC(=O)N(c3ccccc3)C2=O)c([N+](=O)[O-])cc1OC	-23%	136%	0%	?	-7%	13%
CN(C)C1C(=O)C(C(N)=O)=C(O)C2(O)C(=O)C3=C(O)c4c(O)cccc4C(C)(O)C3CC12 (centres undefined)	-7%	?	?	-3%	?	3.2µM*
CCC(Sc1ccccc1)C(=O)OC1CC2CCC(C1)N2C (centres undefined)	·	·	·	·	7%[19.4 µM]	·
O=C1NC(=O)N(c2ccccc2)C(=O)/C1=C\C=C\c1ccccc1	?	?	-1%	32µM*	-11%	?
O=[N+]([O-])c1cccc(C2N3CCCN23)c1 (centres undefined)	-17%	17%	5%	3%	-1%	91%
CC(C)[C@@]1(NC(=O)[C@H]2CC3c4cccc5[nH]cc(c45)C[C@H]3N(C)C2)O[C@@]2(O)C3CCCN3C(=O)[C@@H](Cc3ccccc3)N2C1=O (some centres undefined)	·	·	·	·	0%[19.4 µM]	·
COc1ccc2[nH]c3c(c2c1)CCN=C3C	-8%	-14%	50µM*	4%[11.6 µM]	-16%	·
CN(C)c1c([N+](=O)[O-])cc(N2C(=O)C=CC2=O)cc1[N+](=O)[O-]	-17%	?	-1%	35µM*	-37%	·
CCN1C(=O)/C(=C\c2ccc([N+](=O)[O-])s2)C(=O)NC1=S	·	·	·	·	·	4.5µM*
Cc1ccc(/C=C2/C(=O)NC(=O)N(C)C2=O)cc1	-5%	59%	1%	?	-3%	24%
c1ccc(CN2CCC3(CCNCC3)CC2)cc1	·	·	·	·	-21%[60.1 µM]	·
COc1cc2c(cc1OC)-c1c(OC)c(OC)c(OC)c3ccnc(c13)C2=O	-11%	?	10µM*	-4%	-19%	-14%
CC(C)CCC(=O)OC1CCC2C3CCC4=CC(=O)CC[C@]4(C)C3CC[C@]12C (some centres undefined)	·	·	·	·	2%[19.4 µM]	·
COc1cc2c3c(c1OC)-c1cc(O)ccc1CC3NCC2 (centres undefined)	-4%	-14%	0%	0%	-12%	-24%
CCOc1ccc(N2C(=O)/C(=C\c3cccs3)C(=O)NC2=S)cc1	-15%	18µM*	?	40µM*	-9%	?
CC1(C)OC(c2ccccc2)=C/C(=C/C=C2C(=O)NC(=O)NC2=O)O1	?	?	-6%	?	-32%	14µM*
CCCCCCCCCCCC[N+](C)(C)CCOc1ccccc1	·	·	·	·	-18%[60.1 µM]	·
N#C/C(=C\c1ccc(O)c(O)c1)C(=O)NCCCNC(=O)/C(C#N)=C/c1ccc(O)c(O)c1	0.11µM*	0.11µM*	·	·	0.3µM*	0.13µM*
COc1ccc2c(c[n+](C)c3c4cc5c(cc4ccc23)OCO5)c1OC	?	?	?	·	-7%[60.1 µM]	28µM*
CCCCCCCC/C=C\CCCCCCCC(=O)OC[C@@H](COP(O)(O)=S)OC	·	·	·	·	17µM*	·
Cc1ccc(/C=C2\C(=O)NC(=O)N(CCc3ccc(F)cc3)C2=O)s1	-1%	112%	-1%	-14%	-3%	0%
COc1cccc(-c2nc3c(C#N)c[nH]n3c2NC2CCCCC2)c1OC	-7%	33%	-4%	·	0%	-4%
SMILES	Pol eta inh	Pol iota inh	FEN1 inh	WRN helicase inh	Pol kappa inh	POLB inh
CCOC(=O)N1C(C)CN(/[N+]([O-])=N/Oc2ccc([N+](=O)[O-])cc2[N+](=O)[O-])CC1C (centres undefined)	·	?	-2%	·	4%	·
CON(C)C(=O)Nc1ccc(Br)cc1	·	·	·	·	16%[60.1 µM]	·
COc1ccc2c(c1OC)C(=O)OC2c1c(O)n(C2CCCCC2)c(=O)[nH]c1=O (centres undefined)	-10%	25µM*	-2%	-19%	-22%	17%
CN1C(=O)C(=CN2CCN(C(=O)c3ccco3)CC2)C(=O)N(C)C1=S	-5%	3%	0%	-7%	-2%	38%
COc1ccc(-n2c(O)c(/C=C3\C=Nc4ccc(Br)cc43)c(=O)[nH]c2=O)cc1	-16%	7.9µM*	-34%	-6%[57.1 µM]	-5%	-13%
COc1ccc(C[C@@H]2c3cc(O)c(OC)cc3CCN2C)cc1O	-14%	64%	9%	0%	-17%	5%
Cn1c(=O)oc2cc(S(=O)(=O)N3CCCC(C(=O)N4CCN(c5cccc(Cl)c5)CC4)C3)ccc21 (centres undefined)	-16%	48%	-14%	·	-15%	38%
Cc1ccc(/C=C2\C(=O)NC(=O)N(Cc3ccccc3Cl)C2=O)o1	79µM*	25µM*	?	?	?	?
O=C(O)CO	·	·	·	·	20%[60.1 µM]	·
CCCNC1=C(C)C(=O)C2=C(C1=O)C(COC(N)=O)[C@]1(OC)C3NC3CN21 (some centres undefined)	?	7.9µM*	-7%	?	45µM*	18%
Cc1ccc2c(c1)Cc1c(C(=O)NN3CCCCC3)nn(-c3ccc(Cl)cc3Cl)c1-2	·	·	·	·	4%[60.1 µM]	·
COCCCn1c(N)c(C(=O)Nc2ccccc2)c2nc3ccccc3nc21	-18%	14µM*	-16%	-19%	-5%	4%
NC(=O)CF	·	·	·	·	19%[60.1 µM]	·
CN1CCc2cc(O)cc3c2C1Cc1ccc(O)c(O)c1-3 (centres undefined)	-13%[57.1 µM]	16µM*	·	·	4%[19.4 µM]	-2%[57.1 µM]
OC12C3C4CC5C6C4C1C6C(C53)N2CCc1cccc(F)c1 (centres undefined)	·	·	·	·	2%[60.1 µM]	·
CCCCC(=O)N/N=C/c1c(O)n(Cc2ccco2)c(=O)[nH]c1=O	?	?	-6%	-27%	-7%	?
COc1ccc(C(=O)Nc2ccc(-c3cc(C(F)(F)F)nn3-c3ccccc3)cc2)cc1OC	-11%	?	-22%	·	-10%[60.1 µM]	?
N[C@@H](Cc1cc(Br)c(O)c(Br)c1)C(=O)O	·	·	·	·	·	22µM*
COCCCNC(=O)c1c(NC(=O)c2ccco2)n(Cc2ccccc2)c2nc3ccccc3nc12	?	3.2µM*	-13%	?	-27%	10%
CN(C)c1ccc(C=C2C(=O)NC(=S)NC2=O)cc1	-17%	50%	?	35µM*	-25%	·

Screens (PubChem)
